# Reference: the supplement of paper PMC11732987, “Enantioselective OTUD7B fragment discovery through chemoproteomics screening and high-throughput optimisation” (Communications Chemistry, 2025)
# Unmarked numbers belong to inactive results.
# How the values were obtained:
# Test in all cases: log2 ratio of Biotin-Ahx-Ub-VS probe labelling (fragment/DMSO); higher = less target engagement (more negative = stronger competition), active = hit call of the paper (q ≤ 0.05, log2 ratio ≤ -1)
# Conditions in all cases: compound concentration: 200 uM; treatment time: 3 h
# [1] = molecular target: T1, OTUD6B (UniProt Q8N6M0)
# T1 sequence (whole entry): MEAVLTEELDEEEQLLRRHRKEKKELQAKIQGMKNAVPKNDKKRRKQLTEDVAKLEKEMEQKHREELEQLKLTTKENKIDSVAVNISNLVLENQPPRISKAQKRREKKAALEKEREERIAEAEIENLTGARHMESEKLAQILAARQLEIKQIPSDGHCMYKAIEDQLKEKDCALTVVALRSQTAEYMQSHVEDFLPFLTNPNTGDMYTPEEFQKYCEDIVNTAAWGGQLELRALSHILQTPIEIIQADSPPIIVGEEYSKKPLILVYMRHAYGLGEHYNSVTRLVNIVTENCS
# Summary of the method: (§1)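 Using Biotin-Ahx-Ub-VS at 0.5 µM final for 1 h, DUBs were labelled in HEK293T lysate (495 µg per sample) that had first been treated in triplicate with fragment at 200 µM or vehicle for 3 h. NeutrAvidin enrichment, LysC and trypsin digestion and diaPASEF LC-MS/MS followed. Spectronaut label-free quantities were global-median-normalised. Values are average log2 fragment/vehicle ratios by unpaired t-test, using proteins with ≥2 unique peptides.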
# [2] = molecular target: T2, OTUD7B (UniProt Q6GQQ9)
# T2 sequence (whole entry): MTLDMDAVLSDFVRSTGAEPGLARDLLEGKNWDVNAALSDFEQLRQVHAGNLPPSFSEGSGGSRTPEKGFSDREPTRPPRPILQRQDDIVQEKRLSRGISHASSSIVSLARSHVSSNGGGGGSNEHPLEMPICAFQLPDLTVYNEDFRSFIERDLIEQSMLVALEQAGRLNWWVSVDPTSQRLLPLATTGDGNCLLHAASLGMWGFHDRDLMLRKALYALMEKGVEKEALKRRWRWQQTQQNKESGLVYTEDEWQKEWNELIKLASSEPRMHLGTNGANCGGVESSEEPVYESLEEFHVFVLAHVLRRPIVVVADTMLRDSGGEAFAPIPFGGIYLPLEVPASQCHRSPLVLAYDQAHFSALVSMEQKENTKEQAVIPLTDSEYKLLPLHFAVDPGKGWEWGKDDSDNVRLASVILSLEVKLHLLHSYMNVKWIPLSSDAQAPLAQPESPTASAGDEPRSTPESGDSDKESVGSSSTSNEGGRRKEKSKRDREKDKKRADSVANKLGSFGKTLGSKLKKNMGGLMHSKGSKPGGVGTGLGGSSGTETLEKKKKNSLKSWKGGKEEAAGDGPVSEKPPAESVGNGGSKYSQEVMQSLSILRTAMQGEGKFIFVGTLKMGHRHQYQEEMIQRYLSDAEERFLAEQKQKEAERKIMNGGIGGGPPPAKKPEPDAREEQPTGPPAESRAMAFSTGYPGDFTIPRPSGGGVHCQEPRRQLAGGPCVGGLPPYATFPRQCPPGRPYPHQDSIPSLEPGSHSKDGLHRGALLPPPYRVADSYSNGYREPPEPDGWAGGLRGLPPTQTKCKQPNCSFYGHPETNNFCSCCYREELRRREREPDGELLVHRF
# Summary of the method: as §1
# [3] = molecular target: PRPF8 (UniProt Q6P2Q9)
# Summary of the method: as §1
# [4] = molecular target: T3, PSMD7 (UniProt P51665)
# T3 sequence (whole entry): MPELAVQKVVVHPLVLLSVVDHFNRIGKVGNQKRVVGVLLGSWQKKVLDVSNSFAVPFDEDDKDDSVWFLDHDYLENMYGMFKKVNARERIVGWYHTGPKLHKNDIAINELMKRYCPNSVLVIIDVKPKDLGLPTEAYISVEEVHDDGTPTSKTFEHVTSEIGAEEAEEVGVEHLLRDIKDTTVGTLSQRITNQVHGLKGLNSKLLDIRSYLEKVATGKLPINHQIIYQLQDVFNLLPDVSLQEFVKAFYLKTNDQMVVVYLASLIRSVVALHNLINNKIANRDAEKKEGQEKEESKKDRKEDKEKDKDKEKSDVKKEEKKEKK
# Summary of the method: as §1
# [5] = molecular target: UCHL1 (UniProt P09936)
# Summary of the method: as §1
# [6] = molecular target: T4, UCHL3 (UniProt P15374)
# T4 sequence (whole entry): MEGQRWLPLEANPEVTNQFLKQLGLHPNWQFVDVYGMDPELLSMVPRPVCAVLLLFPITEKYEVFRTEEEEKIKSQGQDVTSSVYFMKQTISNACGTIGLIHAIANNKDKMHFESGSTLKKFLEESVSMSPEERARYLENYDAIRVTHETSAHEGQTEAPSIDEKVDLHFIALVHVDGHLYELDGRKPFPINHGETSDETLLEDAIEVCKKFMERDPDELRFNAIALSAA
# Summary of the method: as §1
# [7] = molecular target: T5, UCHL5 (UniProt Q9Y5K5)
# T5 sequence (whole entry): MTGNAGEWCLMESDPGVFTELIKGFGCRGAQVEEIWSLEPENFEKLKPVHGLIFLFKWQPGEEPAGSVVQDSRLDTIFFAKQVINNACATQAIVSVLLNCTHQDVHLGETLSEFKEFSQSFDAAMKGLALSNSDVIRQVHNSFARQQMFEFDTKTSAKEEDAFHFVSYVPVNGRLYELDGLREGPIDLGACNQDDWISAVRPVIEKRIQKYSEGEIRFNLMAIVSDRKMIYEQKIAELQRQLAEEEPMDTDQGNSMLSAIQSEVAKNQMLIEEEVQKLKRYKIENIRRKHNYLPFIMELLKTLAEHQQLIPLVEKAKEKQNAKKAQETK
# Summary of the method: as §1
# [8] = molecular target: USP10 (UniProt Q14694)
# Summary of the method: as §1
# [9] = molecular target: T6, USP15 (UniProt Q9Y4E8)
# T6 sequence (whole entry): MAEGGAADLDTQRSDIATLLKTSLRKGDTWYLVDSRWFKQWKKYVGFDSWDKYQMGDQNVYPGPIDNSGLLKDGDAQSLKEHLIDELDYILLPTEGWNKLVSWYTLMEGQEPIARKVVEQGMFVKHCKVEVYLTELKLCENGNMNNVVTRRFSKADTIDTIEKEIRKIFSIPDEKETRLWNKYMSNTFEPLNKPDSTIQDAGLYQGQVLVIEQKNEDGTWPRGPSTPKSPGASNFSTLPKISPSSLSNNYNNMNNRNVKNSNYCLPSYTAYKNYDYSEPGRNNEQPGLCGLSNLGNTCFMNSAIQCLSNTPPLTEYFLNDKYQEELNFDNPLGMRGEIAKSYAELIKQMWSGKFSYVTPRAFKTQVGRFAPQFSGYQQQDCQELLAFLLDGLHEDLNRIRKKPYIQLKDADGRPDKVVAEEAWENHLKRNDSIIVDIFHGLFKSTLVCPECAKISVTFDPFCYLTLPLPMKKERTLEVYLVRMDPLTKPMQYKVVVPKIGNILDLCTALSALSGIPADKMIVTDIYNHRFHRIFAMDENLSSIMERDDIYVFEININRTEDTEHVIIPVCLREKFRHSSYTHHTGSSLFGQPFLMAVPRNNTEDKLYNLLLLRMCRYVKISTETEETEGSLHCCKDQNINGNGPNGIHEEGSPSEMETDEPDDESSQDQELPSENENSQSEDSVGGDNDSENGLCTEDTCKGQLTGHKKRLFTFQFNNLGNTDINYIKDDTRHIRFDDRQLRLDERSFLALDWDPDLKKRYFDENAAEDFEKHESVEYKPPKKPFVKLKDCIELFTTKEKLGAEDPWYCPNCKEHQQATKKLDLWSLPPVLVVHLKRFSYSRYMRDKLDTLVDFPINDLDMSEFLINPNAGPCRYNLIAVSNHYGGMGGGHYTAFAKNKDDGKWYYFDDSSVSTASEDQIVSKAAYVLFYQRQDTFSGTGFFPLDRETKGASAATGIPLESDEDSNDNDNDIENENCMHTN
# Summary of the method: as §1
# [10] = molecular target: USP16 (UniProt Q9Y5T5)
# Summary of the method: as §1
# Sequence of USP10 (Q14694 whole entry): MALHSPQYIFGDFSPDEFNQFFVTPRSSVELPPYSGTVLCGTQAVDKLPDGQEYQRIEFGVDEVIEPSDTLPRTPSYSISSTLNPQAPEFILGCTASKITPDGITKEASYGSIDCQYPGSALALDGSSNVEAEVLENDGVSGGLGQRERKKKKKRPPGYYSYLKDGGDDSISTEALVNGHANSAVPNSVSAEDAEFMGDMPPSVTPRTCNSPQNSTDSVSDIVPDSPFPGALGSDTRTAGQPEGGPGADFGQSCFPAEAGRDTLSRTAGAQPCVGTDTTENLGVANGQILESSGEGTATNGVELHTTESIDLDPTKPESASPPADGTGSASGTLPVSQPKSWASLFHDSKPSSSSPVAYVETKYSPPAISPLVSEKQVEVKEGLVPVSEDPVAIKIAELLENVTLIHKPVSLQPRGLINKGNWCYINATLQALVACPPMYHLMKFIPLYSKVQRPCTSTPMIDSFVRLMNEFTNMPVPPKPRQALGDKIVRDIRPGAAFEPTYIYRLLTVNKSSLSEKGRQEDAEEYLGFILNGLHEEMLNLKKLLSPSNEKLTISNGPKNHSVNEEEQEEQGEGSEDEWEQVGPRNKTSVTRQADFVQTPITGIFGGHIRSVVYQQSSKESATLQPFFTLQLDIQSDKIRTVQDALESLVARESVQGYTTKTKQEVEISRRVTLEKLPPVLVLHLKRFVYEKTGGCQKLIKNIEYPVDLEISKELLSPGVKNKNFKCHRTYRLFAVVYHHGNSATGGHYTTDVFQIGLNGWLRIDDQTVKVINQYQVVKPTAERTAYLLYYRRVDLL
# Sequence of UCHL1 (P09936 whole entry, looked up): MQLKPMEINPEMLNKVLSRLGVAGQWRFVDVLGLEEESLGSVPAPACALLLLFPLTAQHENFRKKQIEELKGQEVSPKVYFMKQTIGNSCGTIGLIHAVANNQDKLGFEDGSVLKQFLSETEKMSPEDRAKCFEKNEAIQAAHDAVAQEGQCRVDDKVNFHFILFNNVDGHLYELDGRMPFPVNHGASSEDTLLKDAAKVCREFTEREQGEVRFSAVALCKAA
# Sequence of USP16 (Q9Y5T5 whole entry, looked up): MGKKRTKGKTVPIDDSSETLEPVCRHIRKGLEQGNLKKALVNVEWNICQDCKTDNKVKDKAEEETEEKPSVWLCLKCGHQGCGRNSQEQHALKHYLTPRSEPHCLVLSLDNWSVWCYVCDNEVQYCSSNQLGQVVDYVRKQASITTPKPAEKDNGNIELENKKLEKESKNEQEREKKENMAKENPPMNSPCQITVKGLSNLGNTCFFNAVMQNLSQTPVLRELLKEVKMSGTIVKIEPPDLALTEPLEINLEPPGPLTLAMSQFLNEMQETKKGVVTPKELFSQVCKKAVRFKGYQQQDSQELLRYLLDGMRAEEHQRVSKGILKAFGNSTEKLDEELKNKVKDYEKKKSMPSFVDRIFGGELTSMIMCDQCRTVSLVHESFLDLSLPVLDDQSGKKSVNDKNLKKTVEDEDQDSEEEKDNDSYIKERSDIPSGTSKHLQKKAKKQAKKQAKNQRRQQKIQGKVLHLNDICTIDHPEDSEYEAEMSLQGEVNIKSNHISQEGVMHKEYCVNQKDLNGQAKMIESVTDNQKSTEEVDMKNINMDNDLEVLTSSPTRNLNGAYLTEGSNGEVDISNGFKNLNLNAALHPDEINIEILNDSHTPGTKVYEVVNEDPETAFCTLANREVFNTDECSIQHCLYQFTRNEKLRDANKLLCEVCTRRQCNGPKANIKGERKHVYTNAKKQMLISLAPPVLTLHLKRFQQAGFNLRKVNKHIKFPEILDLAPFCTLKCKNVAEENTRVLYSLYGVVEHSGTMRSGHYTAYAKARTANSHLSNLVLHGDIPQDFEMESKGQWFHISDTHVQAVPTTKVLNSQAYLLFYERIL
smiles,measurement,setting,value
Cc1cc(Cl)ccc1NC(=O)CCl,log2 ratio of Biotin-Ahx-Ub-VS probe labelling,[1],-0.0452
same,log2 ratio of Biotin-Ahx-Ub-VS probe labelling,[2],-0.649
same,log2 ratio of Biotin-Ahx-Ub-VS probe labelling,[3],0.192
same,log2 ratio of Biotin-Ahx-Ub-VS probe labelling,[4],0.0336
same,log2 ratio of Biotin-Ahx-Ub-VS probe labelling,[5],-1.46 (active)
same,log2 ratio of Biotin-Ahx-Ub-VS probe labelling,[6],0.0619
same,log2 ratio of Biotin-Ahx-Ub-VS probe labelling,[7],-0.109
same,log2 ratio of Biotin-Ahx-Ub-VS probe labelling,[8],-0.132
same,log2 ratio of Biotin-Ahx-Ub-VS probe labelling,[9],-0.218
same,log2 ratio of Biotin-Ahx-Ub-VS probe labelling,[10],-0.157
